Source: PubChem (several laboratories)
Only some compounds are listed: those with a hit (about 1.9% of all), similar ones and a draw of the others.
Rev-erbA mod: Rev-erb alpha (human) modulation; Rev-erbα–FITC-DNA binding, fluorescence polarization, 90 min; activity, % at 10 µM; 0.79% of 370,000 active;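 active means activity above about 14%, limit read from the data; passing the limit was not always enough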;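 further: 0% = DMSO wells with 35 nM protein and 100% = DMSO wells with 750 nM protein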
PG9 Ab binder: PG9 antibody binding by small molecule; inhibition, % at 6.7 µM; 0.43% of 360,000 active; AID 624416; TR-FRET gp120-PG9 antibody binding; in the data active means inhibition above about 8.5%
p47phox inh: p47phox (human) inhibition; p47phox/p22phox peptide binding, fluorescence polarization, 2 h; inhibition, % at 24.7 µM; 0.53% of 220,000 active;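 active means inhibition above about 30%, limit read from the data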;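 further: 0% = p47phox with labelled peptide and 100% = labelled peptide alone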
ZTA DNA inh: blocks Epstein-Barr virus ZTA, an EBNA-1 counter-screen | P03206 | 0.15% of 320,000 active | AID 2234 | ZTA-DNA binding, fluorescence polarization | inhibition, % at 11 µM; in the data active means inhibition above about 33%
Target sequence (P03206 whole entry, looked up): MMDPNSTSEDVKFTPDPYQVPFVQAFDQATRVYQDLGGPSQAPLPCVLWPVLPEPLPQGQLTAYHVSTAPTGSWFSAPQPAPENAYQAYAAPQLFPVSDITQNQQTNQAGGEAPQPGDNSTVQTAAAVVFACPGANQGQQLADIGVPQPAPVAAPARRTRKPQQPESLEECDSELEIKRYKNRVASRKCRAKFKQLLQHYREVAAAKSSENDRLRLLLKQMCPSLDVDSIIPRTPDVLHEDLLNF
aDG glyco up: alpha-DG glycosylation activation | Pro5-aDG cells, alpha-DG glycosylation AlphaScreen (IIH6); 0% Pro5, 100% B10-LARGE cell signal | activation, % at 10 µM | 0.22% of 360,000 active | AID 624168;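 active means activation of at least 8% versus controls, or a plate z-score of at least 8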;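 further: Pro5 are CHO cells carrying HIG-tagged alpha-DG that lacks glycosylation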
EBNA-1 inhibitor: blocks EBNA-1 binding to DNA; EBNA-1 DNA binding, fluorescence polarization; inhibition, % at 14.8 µM; 0.34% of 300,000 active; in the data active means inhibition above about 28%
aDG glyco conf: alpha-DG glycosylation activation, confirmation. shares compounds with aDG glyco up. Pro5-aDG cells, IIH6 AlphaLISA; scaled to LARGE-overexpressing B10 cells as 100%. activation, % at 10 µM (by protocol). 17% of 600 active. AID 651671;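 active means activation of at least 7% in one or more replicates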;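 further: cells exposed to compound for two days before detection; 0% = DMSO-treated Pro5 cells and 100% = DMSO-treated B10-LARGE cells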
Active calls of the source: *; · = no result shown.

SMILES	Rev-erbA mod	PG9 Ab binder	p47phox inh	ZTA DNA inh	aDG glyco up	EBNA-1 inhibitor	aDG glyco conf
Cc1csc(NC(=O)C2CCCN(S(=O)(=O)c3ccc4c(c3)oc(=O)n4C)C2)n1 (stereo not given)	-1	-1	-4	-8	9.1*	-5	0
Cc1ccc2c(c1)sc(=NC(=O)C1CC1)n2C	-2	3	-7	-7	0	-10	·
NCCNC(=O)c1c(O)c2cccc3c2n(c1=O)CCC3	-5	1	·	·	0	·	·
Cc1ccc(NC(=O)C2CCCN2S(=O)(=O)c2cccnc2)cc1C (stereo not given)	-1	·	·	·	·	·	·
O=C(NCCN1CCCC1)c1ccc(Cn2c(=S)[nH]c3cc4c(cc3c2=O)OCO4)cc1	-8	2	-5	-22	0	2	·
C[C@@H]1CN([C@@H](C)CO)C(=O)CCCn2nncc2CO[C@@H]1CN(C)C(=O)Nc1ccc(C(C)(C)C)cc1	0	0	·	·	14*	·	-1
O=S1(=O)c2c(NCc3ccco3)cccc2Oc2ccccc2CN1Cc1cn(Cc2ccc(F)cc2)nn1	7	·	·	·	·	·	·
CCC1CCCN1Cn1cnc2c([nH]c3ccc(OC)cc32)c1=O (stereo not given)	3	0	-12	-2	3.8*	-19	1
CCOC(=O)N1C(=O)C[C@](Sc2ccc(OC)cc2)(C(=O)N(C)C)[C@H]1c1ccc(OC)cc1	9	·	·	·	·	·	·
COC(=O)c1cccc(NC(=O)CN2C(=O)c3ccccc3C2=O)c1	5	-3	·	-3	1.3*	-5	1
Cc1ccc(NC(=O)OC2CCC23CCCCC3)cc1 (stereo not given)	2	·	·	·	·	·	·
O=C(CN1C2=NCCCN2c2ccccc21)c1ccc([N+](=O)[O-])cc1	4	-1	1	-8	7.5*	9	1
CC(C)NCC(O)c1ccc(O)c(O)c1 (stereo not given)	-4	-3	·	-8	0	1	·
O=C(O)CSc1nnc(-c2ccccc2O)n1Cc1ccccc1	2	3	-11	14	83*	-4	0
CC(C)C[C@H]1COCCS(=O)(=O)N1Cc1ccccc1F	5	-2	·	-8	6.1*	-6	0
S=C(NCCN1CCOCC1)Nc1ccc(Cl)cc1Cl	1	1	1	-8	0	7	·
CCOC(=O)c1ccc(NC(=O)COc2ccccc2CNCCc2ccccc2)cc1	-13	-2	-8	2	5.8*	3	3
COc1ccc(OC)c(NC(=O)N[C@@H](Cc2ccccc2)C(=O)O)c1	-2	0	10	7	5.9*	5	0
COCCCn1cn[nH]c1=S	-2	-1	1	-4	6.3*	2	3
O=C1CCC[C@H]2C[C@H](NCc3cccs3)CC[C@]23CCCN13	-2	·	·	·	·	·	·
COc1ccc(CCNC(=O)c2c([S-])n(-c3ccc(C)cc3)c3cccc[n+]23)cc1	0	0	-35	15	0	6	·
O=C(CCCN1C(=O)/C(=C\c2ccccc2)SC1=S)N1CCOCC1	-5	-4	·	·	1	·	·
CCc1ccc(C2c3[nH]c4ccccc4c3CCN2C(=O)CN2CCN(CC)CC2)cc1 (stereo not given)	-3	1	7	6	8.0*	-7	13*
O=C(NCc1cccc(Cl)c1)c1cc(COc2ccc3ncccc3c2)on1	-2	0	-14	-3	10*	4	5
O=C(/C=C/c1cn(-c2ccccc2)nc1-c1ccccc1)Nc1ccc(C(=O)O)cc1	0	1	-11	12	0	9	·
SMILES	Rev-erbA mod	PG9 Ab binder	p47phox inh	ZTA DNA inh	aDG glyco up	EBNA-1 inhibitor	aDG glyco conf
CCOC(=O)c1cnc(-n2nc(C)cc2C)nc1Nc1ccc(C)cc1	-5	-3	6	·	6.5*	·	2
O=S1(=O)c2ccc(N3CCCC3)cc2Oc2ccccc2CN1Cc1cn(Cc2cccc(C(F)(F)F)c2)nn1	4	·	·	·	·	·	·
Cc1ccc(CNC(=O)O[C@H]2CC[C@@]34CCCN3C(=O)CCC[C@H]4[C@H]2C)cc1	-2	·	·	·	·	·	·
CCc1nc(CN2CCCC(C(=O)c3ccc4c5c(cccc35)CC4)C2)c(C)[nH]1 (stereo not given)	0	-3	-50	11	7.3*	5	-1
O=C(NCc1cccnc1)c1ccc(-c2cc3ccccc3oc2=O)cc1	2	0	-6	15	5.6*	-1	0
CC(C)NC(=O)N(C)C[C@H]1Oc2ccc(NS(=O)(=O)c3cn(C)cn3)cc2C(=O)N([C@H](C)CO)C[C@@H]1C	-6	0	·	·	9.3*	·	2
CCNC(=O)Nc1cc(S(=O)(=O)Nc2ccc(OC)cc2)ccc1N1CCOCC1	·	·	·	12	4.9*	·	-1
Brc1ccc(CNc2ccc3ncccc3c2)cc1	0	-1	·	·	2.8*	·	0
CC(=O)Nc1nc(CC(=O)c2ccccc2)cs1	-1	0	·	11	8.4*	5	1
COC(=O)C1CN(Cc2cn(Cc3ccc(OC)cc3)nn2)CCS(=O)(=O)N1Cc1ccccc1 (stereo not given)	-5	·	·	·	·	·	·
CC(C)COC(=O)N(C)C[C@@H]1OCc2cnnn2CCCC(=O)N([C@H](C)CO)C[C@@H]1C	3	0	·	·	7.2*	·	0
COc1ccc(CC(=O)Nc2ccc(-c3cn4cccc(C)c4n3)cc2)cc1OC	-6	-1	3	-8	0	-4	·
CCOC(=O)c1cn2ccc(C)cc2n1	0	-1	0	8	20*	2	1
COc1cc(C(=O)C(=O)N2CCC(Cc3ccccc3)CC2)cc2ccccc12	4	1	·	·	10*	·	0
COC(=O)[C@]12C[C@H](CC(=O)N3CCOCC3)C(=O)N(CCc3ccc(OC)c(OC)c3)C1=C[C@H](C(C)C)O[C@@H]2C1CC1	-3	·	·	·	·	·	·
CC1=CC2(C(Cc3ccccc3)N(CC3CC3)C(=NC(=O)c3ccccc3)N2C(=O)OCc2ccccc2)n2c(=O)n(-c3ccccc3)c(=O)n2C1 (stereo not given)	-2	·	·	·	·	·	·
O=C1Nc2cc(C(=O)NCCN3CCCCCC3)ccc2S/C1=C\c1ccccc1	-2	-2	·	17	0	-10	·
CCN(CC)S(=O)(=O)c1cc(NC(=O)CSc2nnc(N)s2)ccc1C	-3	0	·	-18	0	·	·
COc1ccc(CCNc2ncnc3c2oc2ccccc23)cc1OC	·	3	-6	20	7.4*	-5	1
O=C(/C=C/c1ccncc1)c1cc(Cl)ccc1O	-5	-1	-14	0	0	-1	·
Cc1ccc2nc(-c3ccc(F)cc3)c(CC3CCCCC3)n2c1	0	-1	·	·	8.8*	·	0
COc1ccc2c3c(cccc13)C(=O)N(O)C2=O	-3	-1	4	14	0	-1	·
Cc1nnc(SCc2ccccn2)n(N)c1=O	-9	-3	-5	-2	3.5*	-5	0
Cc1ccc2c(c1)NC(=O)C(CC(=O)NCCCN1CCN(c3cc(Cl)ccc3C)CC1)O2 (stereo not given)	-4	1	-1	9	14*	-8	0
